{
  "source": "PubChem BioAssay (NCI)",
  "note": "The panel holds about 83,000 compounds, 20% with a hit somewhere; the sample as a whole holds those more often.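 A percent growth of 40 corresponds to 60% growth inhibition; 0 means no net growth; -100 means all cells died. Active threshold: below 10.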 Values without a mark were called inactive. The source made the active and inactive calls.",
  "data": [
    {"test_system": "MDA-MB-435 melanoma", "test": "NCI-60 one-dose screen, 48 h (100 = growth as untreated, 0 = no growth, -100 = all killed)", "conditions": "10 µM unless noted", "values": [
      {"compound": "Cc1nnc(/N=C2\\NC(=O)/C(=C/C=C/c3ccccc3)S2)s1", "growth": "16.3%"},
      {"compound": "O=c1oc2ccc3ccccc3c2cc1-c1ccnc2[nH]c(=S)[nH]c(=O)c12", "growth": "106%"},
      {"compound": "Cn1cnc2nc[nH]c2c1=S", "growth": "109%"},
      {"compound": "COc1ccc(Cn2cc3c(c2-c2ccc(O)cc2)CCc2cnoc2-3)cc1", "growth": "-39.4% (active)"},
      {"compound": "CC(Br)c1nc2ccccc2cc1C(N)=O", "note": "(stereo not drawn)", "growth": "112%"},
      {"compound": "c1cc(C2CCCCC2)ccc1OCCCCCCN1CCNCC1", "growth": "42.1%"},
      {"compound": "CC(O)CN(CC(C)O)N(CC(C)O)CC(C)O", "note": "(stereo not drawn)", "growth": "104%"},
      {"compound": "COc1ccc2nc3cc(Cl)ccc3c(NCCCNC(C)=O)c2c1", "growth": "41.3%"},
      {"compound": "O=C1N/C(=N\\c2nnc(-c3ccc(O)cc3)s2)S/C1=C\\c1ccccc1O", "growth": "94.4%"},
      {"compound": "CCCCCc1ccnc(CC(=O)c2ccc(OC)cc2)c1", "growth": "102%"},
      {"compound": "NC(=O)CC(NC(=O)COc1ccc(Cl)cc1Cl)C(=O)O", "note": "(stereo not drawn)", "growth": "107%"},
      {"compound": "COc1cc2ncnc(Nc3ccc4c(cnn4C(=O)Nc4ccccc4)c3)c2cc1OC", "growth": "94.7%"},
      {"compound": "CCC(C)(CC)c1ccc(O)c(C)c1", "growth": "109%"},
      {"compound": "CC(O)C(N)=O", "note": "(stereo not drawn)", "growth": "103%"},
      {"compound": "CCCCCCCCC1OC1CCCCCCCC(=O)O", "note": "(stereo not drawn)", "growth": "107%"},
      {"compound": "CC(=O)NCCN", "growth": "107%"},
      {"compound": "COc1cc(NC(C)CCCN)c2nc(C)ccc2c1OC", "note": "(stereo not drawn)", "growth": "121%"},
      {"compound": "O=C1/C(=C\\c2cn(-c3nc(N4CCOCC4)nc(N4CCOCC4)n3)c3ccccc23)c2ccccc2N1c1c(Cl)cccc1Cl", "growth": "83.5%"}
    ]}
  ]
}
